Screening data deposited in PubChem by National Center for Advancing Translational Sciences (NCATS).
AmpC detergent: blocks E. coli AmpC beta-lactamase in detergent assay. AmpC hydrolysis of nitrocefin, absorbance 480 nm, 0.01% Triton. Potency, µM (highest dose often 114 µM), usual class: inhibitors. 370,000 tested, 0.041% active; further: nearly all actives have a fitted effect of over 25% in size
Target sequence (P00811 whole entry, looked up): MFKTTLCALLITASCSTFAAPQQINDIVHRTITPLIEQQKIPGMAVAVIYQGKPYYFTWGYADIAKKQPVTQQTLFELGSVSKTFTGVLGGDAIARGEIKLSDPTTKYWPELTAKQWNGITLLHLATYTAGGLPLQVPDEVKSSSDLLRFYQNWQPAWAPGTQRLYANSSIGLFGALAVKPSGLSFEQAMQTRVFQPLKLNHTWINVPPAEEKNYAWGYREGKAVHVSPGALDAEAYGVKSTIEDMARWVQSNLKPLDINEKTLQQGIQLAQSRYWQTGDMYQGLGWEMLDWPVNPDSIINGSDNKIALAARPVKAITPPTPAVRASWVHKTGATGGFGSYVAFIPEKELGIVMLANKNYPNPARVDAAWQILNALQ
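20 mM phosphate pH 7.0 + 0.01% (detergent screen) or 0.0001% Triton X-100; 5.3 nM AmpC reagent; cpd preinc 15 min RT; nitrocefin (800 uM stock) to start; A480 q20 s × 4 min; Activity was normalised to no-enzyme and no-compound control wells.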
Giardia FBPA inh-1: Giardia lamblia aldolase inhibition | purified Giardia FBPA | 290,000 tested, 0.71% active | Potency, µM (highest dose often 59.6 µM), hits mostly inhibitors | A8B2U2 | AID 2451; further: nearly all actives have a fitted effect of over 55% in size
Target sequence (A8B2U2 whole entry, looked up): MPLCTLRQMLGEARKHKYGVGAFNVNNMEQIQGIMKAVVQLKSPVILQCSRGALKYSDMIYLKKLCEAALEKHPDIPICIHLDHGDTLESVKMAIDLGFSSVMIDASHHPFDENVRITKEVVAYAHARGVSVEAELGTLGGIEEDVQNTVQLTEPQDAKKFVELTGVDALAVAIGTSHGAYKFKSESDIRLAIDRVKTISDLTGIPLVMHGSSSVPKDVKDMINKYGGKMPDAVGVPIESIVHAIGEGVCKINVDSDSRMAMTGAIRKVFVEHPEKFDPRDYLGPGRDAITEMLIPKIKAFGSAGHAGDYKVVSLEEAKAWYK
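40 nM FBPA preincubated 10 min at RT with compound (up to 57.5 uM final), then substrate plus GAPDH/TPI/NAD/arsenate coupling and diaphorase/resazurin added. Fluorescence read after 20 min at RT, 525/598 nm.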
AmpC no deterg: inhibitors of E. coli AmpC beta-lactamase without detergent. AmpC nitrocefin hydrolysis, absorbance 480 nm, 0.0001% Triton. Potency, µM (highest dose often 57.1 µM), usual class: inhibitors. 330,000 tested, 0.52% active. AID 485341; further: nearly all actives have a fitted effect of over 20% in size
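AmpC (5.3 nM in the dispensed reagent) in 20 mM phosphate pH 7.0 with 0.01% (detergent screen) or 0.0001% Triton X-100 was preincubated with compounds for 15 min at room temperature. Nitrocefin was then added from an 800 uM solution, and hydrolysis was followed at 480 nm.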
Sm TGR block: blocks Schistosoma mansoni thioredoxin glutathione reductase. Q962Y6. purified TGR, DTNB reduction, TNB absorbance 405 nm. Potency, µM (titrated, usually from 114 µM), most hits filed as inhibitors. 360,000 tested, 3% active. AID 485364; further: nearly all actives have a fitted effect of over 60% in size
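First, TGR (20 nM dispensed) and NADPH were mixed with compound. Second, a 15 min room-temperature incubation followed. Third, further NADPH and then DTNB were added to start the reaction. Finally, TNB absorbance was monitored kinetically.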
Giardia growth: Giardia lamblia growth inhibition. shares compounds with Giardia FBPA inh-1. AID 2785. Giardia lamblia trophozoite growth inhibition. 1,500 tested, 5% active. Potency, µM (highest dose often 57.5 µM), hits mostly inhibitors;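 further: trophozoites exposed to compound for 48 h at 37 °C; nearly all actives have a fitted effect of over 70% in size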
Mammal cell tox: toxic to mammalian cells in Giardia aldolase counter-screen; shares compounds with Giardia FBPA inh-1; mammalian cell viability counter-screen, qHTS; Potency, µM (series often up to 57.5 µM), actives largely listed as inhibitors; 1,500 tested, 4% active;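 further: Chinese hamster ovary cells used as mammalian cytotoxicity surrogate; viability measured as cellular ATP by luminescence; compound exposure lasted 48 h before reading; nearly all actives have a fitted effect of over 60% in size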
Giardia FBPA inh-2: confirmation of Giardia fructose-bisphosphate aldolase inhibitors; AID 2787; purified Giardia aldolase enzyme activity, qHTS; shares compounds with Giardia FBPA inh-1; Potency, µM (top dose mostly 57.5 µM), usual class: inhibitors; 1,500 tested, 5% active; further: nearly all actives have a fitted effect of over 45% in size
Rabbit aldolase: blocks rabbit muscle aldolase in Giardia aldolase selectivity test; AID 2794; Rabbit muscle FBPA enzyme inhibition, selectivity counter-screen; 1,500 tested, 4% active; shares compounds with Giardia FBPA inh-1; Potency, µM (series often up to 57.5 µM), usual class: inhibitors; further: nearly all actives have a fitted effect of over 60% in size
GAPDH coupling: counter-screen for Giardia aldolase inhibitors: GAPDH coupling enzyme; shares compounds with Giardia FBPA inh-1; Potency, µM (doses to about 57.5 µM), hits mostly inhibitors; GAPDH coupling enzyme counterscreen, biochemical, qHTS; 1,500 tested, 6% active; AID 2795; further: nearly all actives have a fitted effect of over 55% in size
Large screens that a line does not name were inactive (follow-up assays come after a bar, where shown); ! = repeats disagree; [ ] = dose if it differs, or a comment. Hits are enriched below; roughly 3.6% of the tested compounds scored in any of these assays. The call rests on the fitted dose curve; in most records, active means well fitted curve in the direction sought with a large enough effect; inconclusive means small, poorly fitted or top-dose-only effect, or another doubt; inactive means no such curve, though single readings can be large; an effect the other way counts as inactive or inconclusive.

CCOC(=O)CNS(=O)(=O)c1ccc(F)cc1Br	none (no result: AmpC detergent, AmpC no deterg, Sm TGR block)
C=CC[C@@H]1C=C[C@@H](O/N=C2/[C@H]3O[C@@H]3[C@@H](O)[C@H]3[C@H]2CCn2c(=O)n(-c4ccccc4)c(=O)n23)[C@@H](CO)O1	none (no result: AmpC detergent, AmpC no deterg, Sm TGR block)
O=C(NC(=S)Nc1ccccc1Br)c1cccnc1	Giardia FBPA inh-1 6.3µM, Sm TGR block 18µM | Giardia growth inconclusive | Mammal cell tox inactive | Giardia FBPA inh-2 inactive | Rabbit aldolase inactive | GAPDH coupling inactive
CCCNC(=O)c1noc2c1CCc1cc(OC)ccc1-2	none
COc1ccc(CN2C(=O)C(NC(=O)c3ccc(C)cc3)(C(F)(F)F)N=C2c2ccccc2)cc1 (stereo unspecified)	none (no result: Giardia FBPA inh-1, AmpC no deterg)
COc1cc(OC)c(C2CC(=O)N3CN(C)CSC3=C2C#N)cc1OC (stereo unspecified)	AmpC detergent inconclusive, Giardia FBPA inh-1 0.56µM, Sm TGR block inconclusive | Giardia growth inactive | Mammal cell tox inactive | Giardia FBPA inh-2 inconclusive | Rabbit aldolase inactive | GAPDH coupling inconclusive
COc1cc(Cl)c(C)cc1NC(=O)c1nn(-c2ccc(C)cc2)c(=O)n(C)c1=O	none (no result: Giardia FBPA inh-1, AmpC no deterg)
COc1cccc(C2CC(=O)N3CN(c4ccccc4F)CSC3=C2C#N)c1 (stereo unspecified)	AmpC detergent inconclusive, Giardia FBPA inh-1 3.2µM, Sm TGR block 35µM | Giardia growth inactive[10.4 µM] | Mammal cell tox inactive | Giardia FBPA inh-2 inactive | Rabbit aldolase inactive | GAPDH coupling inactive
CCn1ncc(NC(=S)Nc2ccc(OC)c(OC)c2)c1C(N)=O	Giardia FBPA inh-1 15.8µM | Giardia growth inactive | Mammal cell tox inactive | Giardia FBPA inh-2 inactive | Rabbit aldolase inactive | GAPDH coupling inactive
Fc1ccccc1CN1CCN(c2ncccn2)CC1	AmpC detergent inconclusive, Giardia FBPA inh-1 25µM | Giardia growth inactive | Mammal cell tox inactive | Giardia FBPA inh-2 inactive | Rabbit aldolase inactive | GAPDH coupling inactive
COCc1cc(=O)n2[nH]c(-c3ccsc3-n3c(C)ccc3C)cc2n1	Sm TGR block inconclusive
C=CCn1c(SCc2ccc3c(c2)OCO3)nc2scc(-c3ccco3)c2c1=O	Sm TGR block inconclusive (no result: Giardia FBPA inh-1)
CN1CC[C@]2(C)c3cc(O)ccc3N(C)[C@@H]12	Giardia FBPA inh-1 1µM (no result: AmpC detergent, AmpC no deterg, Sm TGR block) | Giardia growth inactive | Mammal cell tox inactive | Giardia FBPA inh-2 2.2µM | Rabbit aldolase 3.2µM | GAPDH coupling 3.2µM
O=C(O)c1ccccc1C(=O)NCc1ccc(F)cc1	none
CN1CCN(C(=S)c2ccc(N(C)C)cc2)CC1	AmpC detergent inconclusive, Giardia FBPA inh-1 15.8µM | Giardia growth inconclusive | Mammal cell tox inactive | Giardia FBPA inh-2 inactive | Rabbit aldolase inconclusive | GAPDH coupling inconclusive
N=c1sc2ccccc2n1-c1ccccc1	none
COc1ccccc1N(CC1CO1)S(=O)(=O)c1ccccc1 (stereo unspecified)	AmpC detergent inconclusive
Cc1ccc(C)c(N2CCN(CCN3CCCCC3)CC2)c1	Giardia FBPA inh-1 16µM | Giardia growth inconclusive | Mammal cell tox inactive | Giardia FBPA inh-2 inactive | Rabbit aldolase inactive | GAPDH coupling inactive
CCn1ncc(NC(=S)Nc2ccc3c(c2)OCO3)c1C(N)=O	AmpC detergent inconclusive, Giardia FBPA inh-1 17.7µM | Giardia growth inactive[10.4 µM] | Mammal cell tox inactive | Giardia FBPA inh-2 inactive | Rabbit aldolase inactive | GAPDH coupling inactive
O=C(CSc1nc2ncccc2[nH]1)Nc1c(F)cc(F)cc1Br	Giardia FBPA inh-1 25.1µM | Giardia growth inactive | Mammal cell tox inactive | Giardia FBPA inh-2 inactive | Rabbit aldolase inactive | GAPDH coupling inactive
COc1ccc(OC)c(C2CC(=O)N3CN(c4cccc(Cl)c4)CSC3=C2C#N)c1 (stereo unspecified)	AmpC detergent inconclusive, Giardia FBPA inh-1 3.5µM, Sm TGR block 50µM | Giardia growth inactive | Mammal cell tox inactive | Giardia FBPA inh-2 inactive | Rabbit aldolase inactive | GAPDH coupling inactive
O=c1cnn(Cc2ccc(F)cc2)c2ccccc12	none
O=C(O)c1ncn(Cc2ccc(Br)cc2)c1C(=O)O	Giardia FBPA inh-1 14.1µM | Giardia growth inactive | Mammal cell tox inactive | Giardia FBPA inh-2 inactive | Rabbit aldolase inactive | GAPDH coupling inactive
CCOc1ccc(N2CSC3=C(C#N)C(c4ccco4)CC(=O)N3C2)cc1 (stereo unspecified)	Giardia FBPA inh-1 7.9µM, Sm TGR block 25µM | Giardia growth inactive | Mammal cell tox inactive | Giardia FBPA inh-2 inconclusive | Rabbit aldolase inconclusive | GAPDH coupling inconclusive
NC(N)=NS(=O)(=O)c1ccc(NC(=S)NC(=O)c2ccncc2)cc1	Giardia FBPA inh-1 11.2µM, Sm TGR block 20µM | Giardia growth inactive[10.4 µM] | Mammal cell tox inactive | Giardia FBPA inh-2 inactive | Rabbit aldolase inactive | GAPDH coupling inactive
O=C(O)Cn1cnc2c(=S)nc[nH]c21	Giardia FBPA inh-1 3.54µM | Giardia growth inactive | Mammal cell tox inactive | Giardia FBPA inh-2 inactive | Rabbit aldolase inactive | GAPDH coupling inactive
Cc1ccc(S(=O)(=O)NCc2cccnc2)cc1C(=O)N1CCCC1	AmpC detergent inconclusive
S=c1nc[nH]c2nc[nH]c12	AmpC detergent inconclusive, Giardia FBPA inh-1 7.94µM, Sm TGR block 15.8µM! | Giardia growth inactive | Mammal cell tox 7.94µM | Giardia FBPA inh-2 inconclusive | Rabbit aldolase inactive | GAPDH coupling inactive
CCOC(=O)c1ccc(NC(=O)c2ccc(NS(C)(=O)=O)cc2)cc1	AmpC detergent inconclusive
COc1ccc2nc(S(=O)Cc3ncc(C)c(OC)c3C)[nH]c2c1 (stereo unspecified)	Giardia FBPA inh-1 16µM! | Giardia growth inconclusive | Mammal cell tox inactive | Giardia FBPA inh-2 inactive | Rabbit aldolase inactive | GAPDH coupling inactive
COc1ccc(OC)c(NS(=O)(=O)c2ccc3c(c2)C(C)(C)C(=O)N3C)c1	none
